Out of some 360,000 compounds screened, about 16,000 (4.4%) were called active. Not shown: some 9% with an inconclusive outcome. The entries come from a sample that favours actives as a whole. Unmarked numbers belong to inactive results. The call rests on the fitted dose curve; in most records, active means well fitted inhibition curve with a large enough effect; inconclusive means small, poorly fitted or top-dose-only effect; inactive means no such curve, though single readings can be large or run the other way.
What follows are compounds tested against Bromodomain adjacent to zinc finger domain protein 2B (Homo sapiens) (UniProt Q9UIF8) (assay: qHTS Assay for Inhibitors of BAZ2B). Conditions: AlphaScreen BAZ2B-H3K14Ac peptide displacement; series mostly up to 114 µM; activity change, negative = inhibition: at the top concentration.
In short: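 AlphaScreen displacement of biotin-H3(5-23)K14Ac peptide (50 nM final) from BAZ2B (50 nM final) in PBS pH 7.4, 0.01% Tween-20; complex preformed 30 min RT, then compounds (top 110 uM) 30 min RT, beads 20 min dark.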
Further: nearly all actives have a fitted effect of over 60% in size.
On the % scale 0 is the no-effect control and ±100 the full control effect; potency means the concentration at half of the fitted maximal effect.

Sequence of Bromodomain adjacent to zinc finger domain protein 2B (Homo sapiens) (Q9UIF8 whole entry, looked up, the tested form may be a part): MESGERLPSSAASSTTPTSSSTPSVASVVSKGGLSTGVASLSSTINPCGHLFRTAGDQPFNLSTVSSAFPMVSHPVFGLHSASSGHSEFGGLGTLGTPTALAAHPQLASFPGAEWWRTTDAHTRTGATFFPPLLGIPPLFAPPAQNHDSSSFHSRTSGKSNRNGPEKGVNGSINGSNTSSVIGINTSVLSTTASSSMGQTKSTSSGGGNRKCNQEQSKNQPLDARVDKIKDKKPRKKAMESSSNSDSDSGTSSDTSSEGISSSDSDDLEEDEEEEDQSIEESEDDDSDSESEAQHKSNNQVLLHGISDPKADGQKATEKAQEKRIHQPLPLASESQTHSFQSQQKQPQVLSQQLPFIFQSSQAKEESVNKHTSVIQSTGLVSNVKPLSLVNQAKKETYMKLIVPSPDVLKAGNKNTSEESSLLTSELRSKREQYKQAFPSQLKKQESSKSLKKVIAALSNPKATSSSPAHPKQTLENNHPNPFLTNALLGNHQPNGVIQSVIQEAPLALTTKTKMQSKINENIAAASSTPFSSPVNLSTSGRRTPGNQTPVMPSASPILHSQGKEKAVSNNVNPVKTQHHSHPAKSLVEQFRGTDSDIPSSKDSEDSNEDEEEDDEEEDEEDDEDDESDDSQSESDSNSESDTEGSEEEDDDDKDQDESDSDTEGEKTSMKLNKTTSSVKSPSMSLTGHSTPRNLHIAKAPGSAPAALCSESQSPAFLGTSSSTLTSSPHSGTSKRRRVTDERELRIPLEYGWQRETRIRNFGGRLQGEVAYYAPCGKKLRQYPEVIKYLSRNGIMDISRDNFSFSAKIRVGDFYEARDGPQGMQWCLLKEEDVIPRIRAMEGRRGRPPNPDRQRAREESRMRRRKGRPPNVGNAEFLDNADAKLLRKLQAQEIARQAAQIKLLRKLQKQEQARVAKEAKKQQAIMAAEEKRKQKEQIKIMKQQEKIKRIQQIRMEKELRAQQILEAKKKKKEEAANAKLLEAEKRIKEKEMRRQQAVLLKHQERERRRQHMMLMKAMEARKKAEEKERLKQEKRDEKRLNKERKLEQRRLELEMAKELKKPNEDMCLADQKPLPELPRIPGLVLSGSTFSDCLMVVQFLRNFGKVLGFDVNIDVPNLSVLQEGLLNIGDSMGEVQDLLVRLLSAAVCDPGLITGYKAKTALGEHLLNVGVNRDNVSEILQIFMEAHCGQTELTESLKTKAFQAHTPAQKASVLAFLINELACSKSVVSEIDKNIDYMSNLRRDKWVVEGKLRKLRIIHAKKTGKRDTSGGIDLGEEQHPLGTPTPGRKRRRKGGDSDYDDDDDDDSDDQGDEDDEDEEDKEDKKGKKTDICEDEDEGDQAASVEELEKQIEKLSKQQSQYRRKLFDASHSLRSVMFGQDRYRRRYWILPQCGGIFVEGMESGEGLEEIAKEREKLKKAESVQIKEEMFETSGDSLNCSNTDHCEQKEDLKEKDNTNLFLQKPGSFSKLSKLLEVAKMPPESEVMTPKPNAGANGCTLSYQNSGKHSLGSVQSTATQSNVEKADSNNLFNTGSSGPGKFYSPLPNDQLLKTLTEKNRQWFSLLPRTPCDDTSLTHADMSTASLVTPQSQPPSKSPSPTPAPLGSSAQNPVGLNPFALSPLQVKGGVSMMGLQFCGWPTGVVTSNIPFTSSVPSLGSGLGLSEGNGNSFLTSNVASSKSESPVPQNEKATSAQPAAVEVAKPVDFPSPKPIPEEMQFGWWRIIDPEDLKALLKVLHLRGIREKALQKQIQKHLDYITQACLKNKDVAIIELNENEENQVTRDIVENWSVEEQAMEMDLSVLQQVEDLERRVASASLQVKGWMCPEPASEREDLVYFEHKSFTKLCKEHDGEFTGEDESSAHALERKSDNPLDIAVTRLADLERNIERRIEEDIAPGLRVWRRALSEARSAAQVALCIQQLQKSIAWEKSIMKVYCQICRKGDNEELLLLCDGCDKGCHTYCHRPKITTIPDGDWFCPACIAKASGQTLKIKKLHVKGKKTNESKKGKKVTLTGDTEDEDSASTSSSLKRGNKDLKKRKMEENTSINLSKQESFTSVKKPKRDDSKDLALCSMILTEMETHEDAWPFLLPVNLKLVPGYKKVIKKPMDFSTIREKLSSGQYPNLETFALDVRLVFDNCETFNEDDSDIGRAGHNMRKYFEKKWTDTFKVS

| SMILES | activity change, negative = inhibition | Potency |
| --- | --- | --- |
| CCc1ccc(CN(Cc2ccco2)C(=O)c2ccccc2Cl)cc1 | 28.6% | – |
| CCc1ccc(S(=O)(=O)Nc2cc3c(C(=O)OCc4ccccc4)c(C)oc3c3ccccc23)cc1 | -21% | – |
| COC(=O)C(=Nc1ccccc1)/C(C(=O)C(=O)N(C)c1ccccc1)=C(\O)c1ccc(Cl)cc1 | – | 50.1 µM (active) |
| COc1ccccc1CNC(=O)C(=O)NCC(c1ccco1)S(=O)(=O)c1ccc(F)cc1 (centres undefined) | 5.94% | – |
| COc1ccc(CNC(=O)Cc2ccc(-c3ccccc3)cc2)cc1OC | -25% | – |
| CC(=O)c1sc(NC(=O)C2=NN(c3ccccc3)C(=O)CC2)nc1C | – | 70.8 µM (active) |
| O=C(NCCc1ccccc1)c1ccc2c(c1)N(Cc1ccccc1)C(=O)c1ccccc1S2(=O)=O | -9.92% | – |
| Cc1cc(=O)c2cc(C(=O)Nc3cccc(C)c3C)ccc2[nH]1 | -0.358% | – |
| CCN(CC)S(=O)(=O)c1ccc2c(c1)nc(CN(C)C(=O)Nc1ccc(Cl)cc1)n2C | -2.28% | – |
| Brc1ccccc1C1N=C(c2ccccc2)NO1 (centres undefined) | 9.17% | – |
| O=C(CSc1nccn1Cc1ccc(Cl)cc1)NCc1ccccc1 | -25.4% | – |
| COc1cc(OC)cc(C(=O)Nc2ccc3nc(Nc4cccc(C(F)(F)F)c4)cc(C)c3c2)c1 | -4.94% | – |
| O=C(NCCc1ccccc1)c1cnc2sc(N3CCCC3)nn2c1=O | -19.6% | – |
| Cc1ccccc1OCCSc1nc2ccc(NC(=O)c3ccco3)cc2s1 | -18.8% | – |
| Cc1ccc(Oc2c(C(F)(F)F)oc3c(CN4CCCCC4)c(O)ccc3c2=O)cc1 | -2.73% | – |
| Cc1ccc(CN2CCC(CNC(=O)c3cnn(-c4ccccc4Cl)c3C3CCN(C(=O)OC(C)(C)C)CC3)CC2)cc1 | -4.83% [at 57.1 µM] | – |
| Cc1ccc(-c2nc(SCC(=O)Nc3ccccc3OC(F)F)c3c(C)c(C(=O)O)sc3n2)cc1 | – | 44.7 µM (active) |
| COc1ccc(N2CCN(C3CCCCC3NS(=O)(=O)c3ccccc3)CC2)cc1 (centres undefined) | – | 17.8 µM (active) |
| Cc1ccc(NC(=O)NC(C)c2c(-n3cccc3)sc(C)c2C)c(C)c1 (centres undefined) | 2.45% | – |
| COc1cc2[nH]c(=O)n(Cc3ccc(C(=O)NCc4ccc(C)cc4)cc3)c(=O)c2cc1OC | 1.5% | – |
| O=Cc1c(N2CCN(c3cccc(Cl)c3)CC2)nc2ccccn2c1=O | -33.1% | – |
| COc1cc(C(=O)Nc2ccc(-n3c(C)nc4ccccc4c3=O)cc2)cc(OC)c1OC | -14.7% | – |
| COc1ccc(C2C(=O)N(C3CCCCCC3)CC(=O)N2CCc2ccc(Cl)cc2)cc1OC (centres undefined) | -16.9% | – |
| COC(=O)c1cccc(Cn2nnc3sc4c(c3c2=O)CCC(C(C)(C)C)C4)c1 (centres undefined) | -0.516% | – |
| CCOc1cccc(-c2nn3c(-c4ccccn4)nnc3s2)c1 | – | 50.1 µM (active) |

| SMILES | activity change, negative = inhibition | Potency |
| --- | --- | --- |
| O=C(Nc1ccc2nc(SCCOc3ccccc3)sc2c1)c1ccco1 | -14.9% | – |
| Cc1ccc(C)c(N2CCN(C(=O)CN3C(=O)COc4ccc(S(=O)(=O)N5CCCCCC5)cc43)CC2)c1 | -8.46% | – |
| CCC(=O)Nc1nc(C)c(C(=O)Nc2cccc(Cl)c2)s1 | -34.4% | – |
| O=C(Nc1ccc(C(=O)O)c(O)c1)c1ccccc1 | -17.5% | – |
| COc1ccc(NC(=O)CSc2nnc(-c3cccs3)n2Cc2ccco2)cc1OC | -1% | – |
| CC(C)c1c(O)nc(SCCOc2ccc(Cl)cc2)[nH]c1=O | -22.7% | – |
| CC(OC(=O)CN1C(=O)COc2ccccc21)C(=O)NCc1ccc(F)cc1 (centres undefined) | 13.9% | – |
| COc1ccc(C)cc1NC(=O)COCc1cc(-c2cccs2)on1 | 33.5% | – |
| C=CC[n+]1c(-c2ccc(C)cc2)csc1NNC(=O)Nc1ccccc1 | – | 31.6 µM (active) |
| COc1c(Cl)cc(C(=O)N(Cc2ccccc2F)C2CCS(=O)(=O)C2)cc1Cl (centres undefined) | -9.74% | – |
| CCOC(=O)c1c(NC(=O)c2ccc(S(=O)(=O)N3CCCC(C)C3)cc2)sc2c1CCN(C(C)C)C2 (centres undefined) | 1.44% | – |
| COc1ccc(OCC(O)CNC(=O)Nc2ccc(Cl)cc2)cc1 (centres undefined) | -5.34% | – |
| Cc1ccc(-c2cnc(C3CC3)o2)cc1S(=O)(=O)Nc1cccc(C)c1C | -29.3% | – |
| CCC1=NN2C(=N)/C(=C/c3cc(C)n(-c4ccccc4)c3C)C(=O)N=C2S1 | -9.65% | – |
| O=C(CCOc1ccccc1)N(Cc1cccnc1)c1nc2ccc(Cl)cc2s1 | -5.67% | – |
| C#CC(CCN1CCCCC1)(OC)c1ccccc1 (centres undefined) | -3.06% | – |
| O=C(c1cccc([N+](=O)[O-])c1)N1CCN(Cc2ccccc2)CC1 | 20.8% | – |
| COc1ccc(N2CCC(CNC(=S)Nc3c(C)cccc3C)C2)cc1 (centres undefined) | – | 39.8 µM (active) |
| Cc1c(Cl)cccc1NC(=O)C(=O)NCCc1csc2nc(-c3ccccc3F)nn12 | -7.32% | – |
| CCOc1ccc(NC(=O)c2ncoc2-c2ccco2)cc1 | -33.1% | – |
| Cc1ccc(NC(=O)Cc2ccc(NC(=O)N3CCCCc4ccccc43)cc2)cc1 | -19.7% | – |
| O=C(NCCc1c[nH]c2ccccc12)c1cccc(Br)c1 | -24.7% | – |
| COc1ccccc1-c1nnc(C2CCN(C(=O)c3ccc(Cl)cc3)CC2)o1 | -15% | – |
| COc1ccc(C2C(C#N)=C(N)Oc3n[nH]c(C)c32)cc1CN1CCN(c2ccc(F)cc2)CC1 (centres undefined) | – | 50.1 µM (active) |
| COc1ccc(CCNC(=O)c2cc3cccc4c3n2CC(C)S4)c(OC)c1OC (centres undefined) | -15.7% | – |

| SMILES | activity change, negative = inhibition | Potency |
| --- | --- | --- |
| CCCN1CCN(CCCNC(=O)c2ccc3nc(Cc4ccccc4)oc3c2)CC1 | -14.6% | – |
| COC(=O)c1scc(-c2ccc(C)cc2)c1S(=O)(=O)Nc1cc(Cl)c(OC)cc1OC | -22.8% | – |
| COc1ccc(C2=NC(c3ccncc3)=Nc3ccc(Br)cc3N2)cc1 | – | 28.2 µM (active) |
| CCc1ccc(NC(=O)CN2CCSc3ccc(S(=O)(=O)N4CCCC4)cc32)cc1 | -26.5% | – |
| COc1cccc(C(=O)Nc2ccc(N3CCN(C(=O)c4ccco4)CC3)cc2)c1 | -12.1% | – |
| COc1ccc(CCNc2nc(-c3ccc(Cl)cc3)cc(C(F)(F)F)n2)cc1OC | -0.128% | – |
| CC1CCC(NC(=O)CNC(=O)c2ccc3ccccc3c2)CC1 (centres undefined) | -25.2% | – |
| Cc1ccc(S(=O)(=O)NCc2nc3nc(C)cc(C)n3n2)cc1 | -1.01% | – |
| Cc1cc(Nc2cccc(C(F)(F)F)c2)nc2ccc(NC(=O)c3ccc(=O)[nH]c3)cc12 | -5% | – |
| CCOC(=O)c1c(NC(=S)NC)sc2c1CCCC2 | -3.22% | – |
| CCC(C)Nc1oc(-c2ccc(COc3ccc(Cl)cc3)o2)nc1C#N (centres undefined) | -34.3% | – |
| Cc1[nH]n(C)c(=O)c1N=Nc1ccc(S(C)(=O)=O)cc1 | -19.1% | – |
| COCCCn1c(SCC(=O)NC2CCCC2)nnc1-c1ccccc1 | 4.71% | – |
| Cc1ccc(NC(=O)CSc2cccc3cccnc23)c(C)c1 | -21.6% | – |
| Cc1ccccc1CNC(=O)c1cccc(NC(=O)c2nsc3ccccc23)c1 | 3.02% | – |
| Cc1ccccc1CSc1nnc(-c2ccccn2)n1N | – | 28.2 µM (active) |
| COc1ccc(NC(=O)C(=O)NCc2ccco2)cc1 | 3.4% | – |
| COc1cccc(NC(=O)C2CCN(c3cc(C)nc4c(-c5ccc(Cl)cc5)c(C)nn34)CC2)c1 | -5.79% | – |
| CCCCOc1ccc(C(=O)N2CC(=O)Nc3ccc(Br)cc3C2c2ccc(F)cc2)cc1 (centres undefined) | -10.3% | – |
| COc1ccc(Cn2ccc3nc(C)c(C(=O)Nc4ccc(C)c(F)c4)cc3c2=O)cc1 | 0.0031% | – |
| O=C(NCCSc1ccccc1)c1ccco1 | 46.4% | – |
| CCc1ccccc1NC(=O)CSc1nc(C)c(C(=O)Nc2ccccc2)c(-c2ccc(Cl)cc2)c1C#N | 0.0077% | – |
| C=CCOC(=O)C1=C[C@@H](c2ccccc2)C[C@@H](OCc2ccc(CO)cc2)O1 | -1.46% | – |
| O=C(COc1ccc(/C=N/NS(=O)(=O)c2ccccc2)cc1)NCCc1ccccc1 | -3.74% | – |
| CCS(=O)(=O)c1ncc(N(Cc2ccc(F)cc2)Cc2ccco2)c(C(=O)Nc2cc(C)ccc2C)n1 | -1.24% | – |

| SMILES | activity change, negative = inhibition | Potency |
| --- | --- | --- |
| CCN1/C(=C/C(=S)Nc2ccccc2)Sc2ccccc21 | – | 22.4 µM (active) |
| Cc1cccc(N2CCN(C(=O)Cn3ncc4c5ccccc5n(C)c4c3=O)CC2C)c1 (centres undefined) | 1.15% | – |
| COCCNc1ncnc2c1c(-c1ccccc1)cn2-c1ccc(C)c(Cl)c1 | -8.73% | – |
| Cc1ccc(Nc2ccccc2N)cc1 | – | 44.7 µM (active) |
| Cc1cccc(C2c3[nH]c4ccccc4c3CCN2C(=O)c2cc(-c3cccn3C)n[nH]2)n1 (centres undefined) | – | 12.6 µM (active) |
| CC1CC(C)CN(S(=O)(=O)c2cccc3nonc23)C1 (centres undefined) | -16.5% | – |
| CCN(CC)c1ccc(NS(=O)(=O)c2cc(-c3cc(C)no3)ccc2C)c(C)c1 | – | 11.2 µM (active) |
| CC(=O)Nc1ccc(Nc2cc(C)nc(Nc3ccc(NC(C)=O)cc3)n2)cc1 | – | 56.2 µM (active) |
| COc1ccc(NC(=O)c2cnc(NS(=O)(=O)c3ccccc3)nc2)cc1 | 1.25% | – |
| COC(=O)c1ccccc1NC(=O)c1cc(-c2ccccc2O)no1 | -17.4% | – |
| Cc1ccc(C(=O)Nc2nc(-c3ccccc3)ns2)cc1 | 1.63% | – |
| Cc1cc(C)c2sc(NC(=O)c3ccc(S(=O)(=O)N4CCCC4)cc3)nc2c1 | 0.487% | – |
| CCCCOc1ccc(CNC(=O)c2ccc3c(c2)N(C)C(=O)C2CCCCN32)cc1 (centres undefined) | -23.3% | – |
| C/C(=N\NC(=O)c1ccccc1F)c1ccccn1 | – | 20 µM (active) |
| N/C(=N\OC(=O)Cc1ccc([N+](=O)[O-])cc1)c1ccccn1 | – | 50.1 µM (active) |
| COc1ccc(Nc2ncc(C(=O)Nc3cc(C)ccc3OC)c3ccccc23)cc1 | -2.1% | – |
| Cc1csc(Nc2ccc(Cl)cc2)[n+]1-c1ccc(Cl)cc1 | – | 12.6 µM (active) |
| COc1ccc(-n2c(SCC(N)=O)nc3c(oc4ccccc43)c2=O)cc1 | 3.46% | – |
| COCCCNC(=O)c1ccc(NC(=O)c2nsc3ccccc23)cc1 | -0.501% | – |
| COC(=O)c1sccc1S(=O)(=O)N(CC(=O)Nc1ccc(C)c(F)c1)c1ccc(C)c(C)c1 | -8.1% | – |
| CCn1c(SCC(=O)NC2CC2)nnc1-c1ccncc1 | -5.24% | – |
| O=C(CC(c1cccs1)N1Cc2ccccc2C1=O)Nc1ccc(F)c(F)c1 (centres undefined) | 5.65% | – |
| O=C(NCCC1=CCCCC1)c1ccc2c(c1)N(Cc1ccccc1F)C(=O)c1ccccc1S2(=O)=O | -13.6% | – |
| COc1ccc(OC)c2[nH]c(=O)c(CCNC(=O)C(C)(C)C)cc12 | 3.16% | – |
